Measurements: the supplement of paper PMC10849652
Of roughly 7,900 targets only a part is listed; those with a hit were picked by preference. About 0.6% of all pairs of compound and target were hits. Unmarked numbers belong to inactive results.

Legend:
Assay in all cases: log2 fold change, soluble protein after heating vs DMSO (PISA); higher = thermal stabilisation; K562 cells, 10 uM, 30 min; active = over 0.2 and 3.5 SD of the protein, either way, in both replicates (recomputed)
[1] = compound: NC(=O)Nc1cc(-c2cccc(F)c2)sc1C(=O)N[C@H]1CCCNC1
Outline: (§1)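 K562 cells (2×10^6 cells/mL) were treated with 10 μM compound for 30 min, and aliquots were heated for 3 min over 48°C-58°C. Pooled aliquots were extracted in PBS with 0.5% NP-40 at 4°C, and the supernatant after 21,000xg for 90 min was measured by TMTpro 16plex LC-MS/MS with channel sums equalised. Reported thermal stability, relative to control samples and from duplicates, is a log2 fold change.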

[2] = compound: NC(=O)c1cnc(N[C@@H]2CCCC[C@@H]2N)nc1Nc1cccc(-n2nccn2)c1
Outline: as §1

[3] = compound: NC1(c2ccc(-c3nc4ccn5c(=O)[nH]nc5c4cc3-c3ccccc3)cc2)CCC1
Outline: as §1

[4] = compound: NCC(=O)Nc1ccc(-n2nc(C(F)(F)F)cc2-c2ccc3c(ccc4ccccc43)c2)cc1
Outline: as §1

entinostat = compound: Nc1ccccc1NC(=O)c1ccc(CNC(=O)OCc2cccnc2)cc1 [entinostat]
Outline: as §1

vorinostat = compound: O=C(CCCCCCC(=O)Nc1ccccc1)NO [vorinostat]
Outline: as §1

citarinostat = compound: O=C(CCCCCCNC(=O)c1cnc(N(c2ccccc2)c2ccccc2Cl)nc1)NO [citarinostat]
Outline: as §1

silmitasertib = compound: O=C(O)c1ccc2c(c1)nc(Nc1cccc(Cl)c1)c1ccncc12 [silmitasertib]
Outline: as §1

[5] = compound: O=C1NC(=O)C(c2cnc3ccccn23)=C1c1cn2c3c(cc(F)cc13)CN(C(=O)N1CCCCC1)CC2
Outline: as §1

[6] = compound: c1cc(OCCN2CCCCC2)cc(-c2n[nH]c3ccc(-c4nnc[nH]4)cc23)c1
Outline: as §1

entospletinib = compound: c1cn2cc(-c3ccc4cn[nH]c4c3)nc(Nc3ccc(N4CCOCC4)cc3)c2n1 [entospletinib]
Outline: as §1

Chain of UniProt Q00973 (Q00973 whole entry, looked up): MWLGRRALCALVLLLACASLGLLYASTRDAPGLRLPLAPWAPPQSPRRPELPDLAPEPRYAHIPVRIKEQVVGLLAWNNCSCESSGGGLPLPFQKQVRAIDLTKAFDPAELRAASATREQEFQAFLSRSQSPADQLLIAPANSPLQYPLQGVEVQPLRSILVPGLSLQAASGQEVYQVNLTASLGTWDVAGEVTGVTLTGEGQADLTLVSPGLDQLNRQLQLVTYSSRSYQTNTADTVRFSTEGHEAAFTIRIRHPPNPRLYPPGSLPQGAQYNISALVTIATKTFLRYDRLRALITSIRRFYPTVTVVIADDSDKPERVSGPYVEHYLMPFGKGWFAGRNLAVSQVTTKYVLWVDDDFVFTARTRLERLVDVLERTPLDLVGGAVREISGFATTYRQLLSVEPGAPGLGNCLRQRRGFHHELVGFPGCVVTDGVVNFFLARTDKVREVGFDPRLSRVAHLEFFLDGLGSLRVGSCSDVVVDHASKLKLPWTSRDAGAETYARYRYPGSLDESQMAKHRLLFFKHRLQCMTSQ
Chain of UniProt Q562R1 (Q562R1 whole entry, looked up): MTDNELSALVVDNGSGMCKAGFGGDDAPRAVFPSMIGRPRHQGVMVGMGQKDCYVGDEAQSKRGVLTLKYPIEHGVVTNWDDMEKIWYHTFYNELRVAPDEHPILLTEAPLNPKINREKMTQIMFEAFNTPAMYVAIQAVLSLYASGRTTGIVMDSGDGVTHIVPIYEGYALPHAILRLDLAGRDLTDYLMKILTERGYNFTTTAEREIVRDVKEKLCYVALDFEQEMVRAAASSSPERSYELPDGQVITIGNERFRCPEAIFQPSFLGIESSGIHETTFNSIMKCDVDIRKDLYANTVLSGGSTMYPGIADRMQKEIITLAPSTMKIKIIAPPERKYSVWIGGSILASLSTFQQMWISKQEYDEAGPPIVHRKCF
Chain of UniProt P31751 (P31751 whole entry, looked up): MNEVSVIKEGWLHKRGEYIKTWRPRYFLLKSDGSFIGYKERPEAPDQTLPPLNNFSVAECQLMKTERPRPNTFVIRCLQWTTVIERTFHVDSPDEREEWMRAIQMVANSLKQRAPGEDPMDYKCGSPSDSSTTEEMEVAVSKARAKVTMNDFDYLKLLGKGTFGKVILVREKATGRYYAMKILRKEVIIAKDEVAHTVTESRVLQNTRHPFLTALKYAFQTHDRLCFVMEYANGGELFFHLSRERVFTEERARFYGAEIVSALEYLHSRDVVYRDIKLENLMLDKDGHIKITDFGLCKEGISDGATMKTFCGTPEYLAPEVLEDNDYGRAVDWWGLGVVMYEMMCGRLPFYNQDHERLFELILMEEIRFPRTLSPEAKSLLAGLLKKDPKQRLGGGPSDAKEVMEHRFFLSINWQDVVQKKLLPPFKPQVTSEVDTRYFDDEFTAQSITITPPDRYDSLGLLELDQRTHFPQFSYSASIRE
Chain of UniProt Q9ULX6 (Q9ULX6 whole entry, looked up): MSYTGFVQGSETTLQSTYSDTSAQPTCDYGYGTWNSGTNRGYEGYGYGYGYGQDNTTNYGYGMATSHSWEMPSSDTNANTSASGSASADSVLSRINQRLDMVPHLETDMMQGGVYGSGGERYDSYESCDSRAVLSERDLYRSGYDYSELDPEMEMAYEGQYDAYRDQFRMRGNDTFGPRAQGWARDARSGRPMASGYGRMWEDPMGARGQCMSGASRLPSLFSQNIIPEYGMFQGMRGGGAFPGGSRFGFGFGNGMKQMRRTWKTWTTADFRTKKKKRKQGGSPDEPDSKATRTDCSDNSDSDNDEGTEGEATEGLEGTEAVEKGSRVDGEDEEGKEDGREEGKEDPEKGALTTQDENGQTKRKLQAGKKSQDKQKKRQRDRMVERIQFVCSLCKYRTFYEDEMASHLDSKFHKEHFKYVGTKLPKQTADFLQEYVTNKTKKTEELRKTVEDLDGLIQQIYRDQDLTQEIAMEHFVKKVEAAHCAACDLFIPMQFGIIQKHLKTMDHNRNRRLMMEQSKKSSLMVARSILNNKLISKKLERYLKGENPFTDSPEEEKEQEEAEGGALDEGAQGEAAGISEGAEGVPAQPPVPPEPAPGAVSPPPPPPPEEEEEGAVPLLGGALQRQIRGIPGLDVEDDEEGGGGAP
Chain of UniProt Q9NSY1 (Q9NSY1 whole entry, looked up): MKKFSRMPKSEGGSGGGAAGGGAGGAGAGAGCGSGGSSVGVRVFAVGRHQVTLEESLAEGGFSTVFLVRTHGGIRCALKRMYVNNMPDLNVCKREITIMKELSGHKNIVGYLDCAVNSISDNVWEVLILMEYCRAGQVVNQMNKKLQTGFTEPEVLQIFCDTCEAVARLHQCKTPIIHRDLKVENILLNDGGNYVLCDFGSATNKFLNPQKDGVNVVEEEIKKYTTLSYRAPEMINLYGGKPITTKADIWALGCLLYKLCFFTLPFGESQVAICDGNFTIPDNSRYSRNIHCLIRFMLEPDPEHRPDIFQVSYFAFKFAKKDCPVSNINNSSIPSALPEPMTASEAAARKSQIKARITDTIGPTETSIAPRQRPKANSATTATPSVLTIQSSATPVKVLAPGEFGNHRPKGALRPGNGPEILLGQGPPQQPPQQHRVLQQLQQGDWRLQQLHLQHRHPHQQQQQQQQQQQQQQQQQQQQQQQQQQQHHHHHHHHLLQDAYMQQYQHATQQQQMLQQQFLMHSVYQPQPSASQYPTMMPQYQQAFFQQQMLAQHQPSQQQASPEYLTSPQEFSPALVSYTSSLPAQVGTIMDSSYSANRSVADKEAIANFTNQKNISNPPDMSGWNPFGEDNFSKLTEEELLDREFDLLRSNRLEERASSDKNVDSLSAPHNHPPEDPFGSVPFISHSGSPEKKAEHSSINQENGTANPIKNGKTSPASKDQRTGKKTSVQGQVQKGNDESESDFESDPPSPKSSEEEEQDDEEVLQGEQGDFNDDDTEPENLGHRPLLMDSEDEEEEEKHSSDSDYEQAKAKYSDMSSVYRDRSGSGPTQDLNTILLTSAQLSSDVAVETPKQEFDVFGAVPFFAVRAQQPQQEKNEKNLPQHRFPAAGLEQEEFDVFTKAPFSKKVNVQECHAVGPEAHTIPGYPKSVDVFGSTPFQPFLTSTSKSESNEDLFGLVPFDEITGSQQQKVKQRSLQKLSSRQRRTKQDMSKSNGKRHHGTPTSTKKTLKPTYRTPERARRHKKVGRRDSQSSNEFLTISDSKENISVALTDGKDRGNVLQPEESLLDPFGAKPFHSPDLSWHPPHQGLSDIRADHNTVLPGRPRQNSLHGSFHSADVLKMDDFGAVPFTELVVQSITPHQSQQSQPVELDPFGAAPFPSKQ
Chain of UniProt Q9Y6D6 (Q9Y6D6 whole entry, looked up): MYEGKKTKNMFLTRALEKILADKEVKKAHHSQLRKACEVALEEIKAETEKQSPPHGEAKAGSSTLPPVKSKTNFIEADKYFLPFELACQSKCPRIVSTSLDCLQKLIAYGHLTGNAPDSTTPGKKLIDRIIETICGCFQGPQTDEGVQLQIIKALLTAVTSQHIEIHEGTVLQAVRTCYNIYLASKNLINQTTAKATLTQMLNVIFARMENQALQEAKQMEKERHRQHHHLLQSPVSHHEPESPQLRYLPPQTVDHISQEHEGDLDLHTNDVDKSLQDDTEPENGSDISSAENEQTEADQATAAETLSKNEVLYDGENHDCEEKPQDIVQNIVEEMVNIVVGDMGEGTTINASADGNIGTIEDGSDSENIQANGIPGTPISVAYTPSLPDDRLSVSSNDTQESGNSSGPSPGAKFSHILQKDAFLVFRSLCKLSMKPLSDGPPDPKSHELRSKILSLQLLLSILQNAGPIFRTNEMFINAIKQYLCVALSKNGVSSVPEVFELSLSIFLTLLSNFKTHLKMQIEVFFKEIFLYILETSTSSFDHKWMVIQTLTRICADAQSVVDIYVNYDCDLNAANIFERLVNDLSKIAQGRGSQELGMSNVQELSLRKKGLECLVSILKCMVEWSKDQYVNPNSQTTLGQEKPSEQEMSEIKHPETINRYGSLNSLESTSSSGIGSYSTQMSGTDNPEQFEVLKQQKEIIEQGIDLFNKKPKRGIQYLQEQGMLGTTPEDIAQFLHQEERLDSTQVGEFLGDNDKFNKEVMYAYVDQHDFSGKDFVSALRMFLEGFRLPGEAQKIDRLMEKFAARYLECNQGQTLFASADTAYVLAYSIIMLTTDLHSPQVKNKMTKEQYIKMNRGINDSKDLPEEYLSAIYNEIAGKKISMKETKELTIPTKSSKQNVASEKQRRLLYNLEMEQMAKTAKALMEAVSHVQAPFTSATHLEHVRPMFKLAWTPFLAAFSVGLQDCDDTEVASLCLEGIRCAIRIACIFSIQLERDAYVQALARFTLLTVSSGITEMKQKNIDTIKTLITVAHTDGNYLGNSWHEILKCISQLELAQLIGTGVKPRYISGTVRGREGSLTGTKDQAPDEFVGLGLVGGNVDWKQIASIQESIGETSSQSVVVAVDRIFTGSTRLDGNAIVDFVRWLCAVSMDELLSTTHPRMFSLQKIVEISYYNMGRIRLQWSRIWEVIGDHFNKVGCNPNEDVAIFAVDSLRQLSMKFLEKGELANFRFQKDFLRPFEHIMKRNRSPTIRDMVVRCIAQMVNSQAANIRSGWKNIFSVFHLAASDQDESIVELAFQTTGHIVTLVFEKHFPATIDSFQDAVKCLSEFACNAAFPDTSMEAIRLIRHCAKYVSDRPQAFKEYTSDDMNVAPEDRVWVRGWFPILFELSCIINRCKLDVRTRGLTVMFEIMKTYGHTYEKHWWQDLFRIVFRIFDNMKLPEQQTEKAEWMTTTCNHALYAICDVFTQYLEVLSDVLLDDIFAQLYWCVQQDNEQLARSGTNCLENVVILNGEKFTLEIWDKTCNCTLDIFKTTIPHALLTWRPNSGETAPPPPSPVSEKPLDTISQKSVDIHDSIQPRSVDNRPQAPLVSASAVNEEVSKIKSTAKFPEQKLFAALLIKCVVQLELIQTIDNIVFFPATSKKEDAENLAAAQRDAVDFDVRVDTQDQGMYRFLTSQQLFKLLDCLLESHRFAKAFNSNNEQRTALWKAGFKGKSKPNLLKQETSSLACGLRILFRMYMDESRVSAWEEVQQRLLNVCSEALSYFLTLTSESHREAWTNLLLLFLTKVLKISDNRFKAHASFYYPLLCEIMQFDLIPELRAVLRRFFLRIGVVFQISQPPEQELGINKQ

| Target | log2 fold change [1] | log2 fold change [2] | log2 fold change [3] | log2 fold change [4] | log2 fold change (entinostat) | log2 fold change (vorinostat) | log2 fold change (citarinostat) | log2 fold change (silmitasertib) | log2 fold change [5] | log2 fold change [6] | log2 fold change (entospletinib) |
| --- | --- | --- | --- | --- | --- | --- | --- | --- | --- | --- | --- |
| AIP (UniProt O00170) | -0.004 | 0.011 | -0.128 | 0.018 | 0.084 | 0.076 | 0.105 | 0.038 | 0.031 | 0.036 | -0.031 |
| ABHD16A (UniProt O95870) | -0.026 | 0.026 | 0.113 | 0.049 | -0.02 | 0.055 | 0.026 | -0.022 | 0.005 | 0.008 | 0.002 |
| B4GALNT1 (UniProt Q00973) | -0.001 | -0.062 | -0.093 | 0.092 | 0.02 | 0.003 | 0.538 (active) | 0.062 | -0.095 | 0.064 | 0.074 |
| ALG5 (UniProt Q9Y673) | -0.047 | -0.129 | -0.029 | -0.031 | 0.02 | 0.052 | 0.051 | 0.075 | -0.106 | 0.08 | -0.005 |
| AKT2 (UniProt P31751) | -0.008 | -0.266 (active) | 1.18 (active) | -0.051 | 0.085 | 0.022 | 0.077 | -0.026 | -0.017 | -0.013 | 0.005 |
| ACTBL2 (UniProt Q562R1) | -0.205 | 0.038 | 1.54 (active) | 0.239 | 0.103 | 0.024 | -0.585 | -0.129 | -0.051 | -0.1 | 0.103 |
| AKAP8L (UniProt Q9ULX6) | -0.006 | 0.153 | -0.063 | -0.098 | 0.01 | 0.088 | 0.124 | -0.012 | -0.236 | -0.067 | 0.171 |
| BAD (UniProt Q92934) | -0.243 | 0.033 | 0.101 | -0.018 | -0.122 | 0.011 | -0.064 | -0.071 | 0.131 | -0.072 | -0.014 |
| ALDH18A1 (UniProt P54886) | 0.033 | -0.03 | -0.34 | -0.219 | 0.249 | 0.194 | 0.031 | 0.018 | -0.329 | -0.372 | -0.246 |
| ARFGEF1 (UniProt Q9Y6D6) | 0.028 | 0.121 | -0.023 | 0.006 | -0.044 | 0.02 | 0.009 | 0.065 | 0.023 | 0.069 | -0.009 |
| BMP2K (UniProt Q9NSY1) | 0.297 | 0.076 | 0.035 | -0.007 | -0.037 | -0.078 | -0.053 | 0.031 | 0.291 | 0.241 | 0.157 |
